{"source": "PubChem BioAssay (EPA / NIEHS)", "note": "Active and inactive are the calls of the source. How the source made its calls: active means hit-call score of the fitted dose curve at least 0.9, where 1 is the maximum; inactive means score below 0.9.", "data": [{"assay": "CEETOX_H295R_CORTIC: CeeTox H295R High-throughput Steroidogenesis Assay for Corticosterone (CORTIC) (AID 2283437);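 further: corticosterone secreted into medium quantified by mass spectrometry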", "details": "actives raise or lower the signal", "protocol": "CEETOX_H295R is a cell-based, multiplexed-readout assay that uses H295R, a human adrenal gland cell line, with measurements taken at 48 hours after chemical dosing in a 96-well plate.CEETOX_H295R_CORTIC is one of 23 assay component(s) measured or calculated from the CEETOX_H295R assay. It is designed to make measurements of hormone induction, a form of inducible reporter, as detected with absorbance signals by HPLC-MS-MS technology.Data from the assay component CEETOX_H295R_CORTIC was analyzed into 1 assay endpoint. This assay endpoint, CEETOX_H295R_CORTIC, was analyzed with bidirectional fitting relative to DMSO as the negative control and baseline of activity. Using a type of inducible reporter, gain or loss-of-signal activity using HPLC-MS-MS was used to understand synthesis of Corticosterone in H295R cell line at 48hr of chemical exposure. To generalize the intended target to other relatable targets, this assay endpoint is annotated to the steroid hormone intended target family, where the subfamily is glucocorticoids.\nCell culture and media preparation procedures were conducted in accordance with OECD Test No. 456 guidelines, with minor modifications. H295R cells (ATCC CRL-2128) were expanded for 5 passages and frozen in batches in liquid nitrogen. Prior to the steroidogenesis assay, H295R cells were thawed and passed at least 4 times. The maximum passage was 10. Cells were maintained in a 1:1 mixture of DMEM/F12 supplemented with 5ml/L ITS+ Premix (BD Bioscience) and 12.5 ml/L Nu-Serum (BD Bioscience). After seeding cells into 96-well plates at 50-60% confluency, cells were allowed to adhere overnight. Prior to chemical testing, culture medium was replaced with 175 uL medium containing 10 uM forskolin to stimulate steroidogenesis for 48 hours. Following prestimulation, forskolin medium was replaced with medium containing test chemical solubilized in DMSO (ensuring a final concentration of 0.1% DMSO). Test chemicals were incubated for 48 hours, then the medium was removed and split into 2 vials containing approximately 75uL each, and stored at -80 C prior to hormone analysis. For steroid quantification, media samples were shipped to OpAns, LLC (Durham, NC) on dry ice, and samples were thawed to room temperature prior to liquid-liquid extraction. Steroid hormones were extracted from media samples using methyl tertbutyl ether (MTBE). An extra derivatization with dansyl chloride was included for estrogen (estrone and estradiol) detection only. Steroid hormones were separated by HPLC, eluted using a reverse phase C18 gradient with electrospray positive ionization, followed by quantification by tandem mass spectrometry (MS/MS). Data were acquired on a MassHunter Workstation Acquisition version B03.01 (Agilent Technologies, Inc.) and processed using MassHunter Quantitative Analysis for QQQ. Accuracy was determined for each hormone analyte from 3 standards to determine upper and lower limits of quantification (ULOQ and LLOQ, respectively) using a 7-point standard curve. Precision and accuracy of the extraction and quantification methods were calculated as the percent relative standard deviation (%RSD) of the spiked standards and percent spiked standard recovered, respectively. […] Test medium was removed following chemical exposure, and cell viability was evaluated in the same wells by MTT. MTT procedures were as follows: after removal of test medium, 500 uL of 0.5 mg/ml of 3-[4,5-dimethylthiazol-2-y]2,5-diphenyltetrazoliumbromide solution was added to the cells. Following a 4-hour incubation at 37 C and 5% CO2 to allow formazan-crystal formation, the MTT solution was removed and blue formazan salt crystals were solubilized using 500uL anhydrous isopropanol with shaking for 20 minutes. Absorbance was read at 570 and 650nm using a Packard Fusion microplate reader. Background correction of absorbance units was used to determine percent change relative to controls. […]", "values": [{"compound": "CCn1c2ccccc2c2ccccc21", "outcome": "inactive"}, {"compound": "CCN(CC)c1ccc(C=O)cc1", "outcome": "inactive"}, {"compound": "CN1CN(C)CN(C)C1", "outcome": "inactive"}, {"compound": "CCCCC(CC)COC(=O)c1ccc(N(C)C)cc1", "note": "(stereo unspecified)", "outcome": "inactive"}, {"compound": "O=c1[nH]cccc1O", "outcome": "inactive"}, {"compound": "CCCCCCCCCc1ccc(OCCO)cc1", "outcome": "inactive"}, {"compound": "C[C@]12CC[C@H]3C(=CCc4cc(O)ccc43)[C@@H]1CCC2=O", "outcome": "inactive"}, {"compound": "OCCC(O)CO", "note": "(stereo unspecified)", "outcome": "inactive"}, {"compound": "CCCCCCCCCCCCC[N+](C)(C)Cc1ccccc1", "outcome": "inactive"}, {"compound": "Nc1cccnc1N", "outcome": "inactive"}, {"compound": "Cc1cc(O)c(C(C)(C)C)cc1C(C)(C)C", "outcome": "inactive"}, {"compound": "CCOCOCC", "outcome": "inactive"}, {"compound": "Cc1cccc(C)n1", "outcome": "inactive"}, {"compound": "O=C1c2ccccc2C(=O)c2c(Cl)cccc21", "outcome": "inactive"}, {"compound": "CSc1ccc(O)cc1C", "AC50": "37.6 µM (active)"}, {"compound": "N#Cc1ccccc1O", "outcome": "inactive"}, {"compound": "O=C1C=CC(=O)N1c1ccccc1", "outcome": "inactive"}, {"compound": "CCN(CC)c1ccc(N=Nc2ccccc2)cc1", "outcome": "inactive"}, {"compound": "Oc1ccc2c(c1)CCC2", "outcome": "inactive"}, {"compound": "O=C(c1ccccc1)c1ccc(Cl)cc1", "outcome": "inactive"}, {"compound": "CC1CCCCC1", "outcome": "inactive"}]}]}
